25 molecules from PubChem BioAssay (NCATS) can be followed below.

Assay [1] has as its target Cytochrome P450 3A7 (Homo sapiens) (UniProt P24462). Description: Cytochrome P450 family 3 subfamily A member 7 (CYP3A7) small molecule antagonists: luciferase biochemical qHTS assay (AID 1963596). Further: on the % scale 0 is the no-effect control and ±100 the full control effect; nearly all actives have a fitted effect of over 40% in size. Conditions: P450-Glo CYP3A7 enzyme luminescence, 1 h; series mostly up to 57.4 µM. The gist of the method:
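Luminescence read-out (relative luminescence units) after 20 min with detection reagent, which stops the reaction. Enzyme, proluciferin substrate and compound preincubated 10 min, RT; NADPH regeneration system then started 1 h reaction. Ketoconazole as positive control.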

Assay [2] in a line: Viability qHTS for spleen associated tyrosine kinase inhibitor (SYKi) naive MV4-11 cells (AID 1963823). Further: nearly all actives have a fitted effect of over 40% in size. Further: potency means the concentration at half of the fitted maximal effect. The conditions noted are these: MV4-11 AML viability, CellTiter-Glo luminescence, 72 h; series mostly up to 45 µM. The gist of the method: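 In this viability screen, compounds acted on SYK inhibitor naive MV4-11 cells for three days (72 hr, 37 C). Remaining viable cells were measured by CellTiter-Glo luminescence following a 10 min room-temperature development.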
A general note: qHTS replaces the single test concentration by a dilution series.

Assay [3] can be described thus: Viability qHTS for spleen associated tyrosine kinase inhibitor (SYKi) drug resistant MV4-11 cells (AID 1963824). Further: nearly all actives have a fitted effect of over 35% in size. Further: potency means the concentration at half of the fitted maximal effect. The conditions noted are these: SYKi-resistant MV4-11 viability, CellTiter-Glo, 72 h; series mostly up to 45 µM. The gist of the method: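 SYK-inhibitor-resistant MV4-11 AML cells were seeded at 500 per well onto compound and cultured 72 hours (37 °C, 5% CO2). CellTiter-Glo was then added, and after 10 min at room temperature, luminescence gave viability.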

Assay [4] in a line: Cellular viability qHTS for adrenocortical cancer (ACC) cell line SW-13 (AID 1963989). Further: nearly all actives have a fitted effect of over 65% in size. Further: potency means the concentration at half of the fitted maximal effect.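 On activity (max response): cells grown in serum-free medium with ITS supplement; on the % scale 0 is the no-effect control and ±100 the full control effect.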 Conditions: SW-13 ACC cells viability, CellTiter-Glo, 48 h; activity (max response): active compounds read low. The gist of the method: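 IC50 and maximal-response values come from four-parameter logistic fits of titration data. SW-13 cells in serum-free medium received compounds (up to 46 uM final) for 48 h before CellTiter-Glo luminescence.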

Assay [5] in a line: Quantitative highthroughput screen to assess conditional lethalithy of SEM cells grown in RPMI1640 with dialyzed fetal bovine serum (RPMI+ds) (AID 1963884). Further: potency means the concentration at half of the fitted maximal effect; nearly all actives have a fitted effect of over 35% in size. The conditions noted are these: SEM B-ALL cells, RPMI+dialyzed FBS, CellTiter-Glo viability, 48 h; series mostly up to 45.8 µM. The gist of the method: (§1)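 Each medium arm—HPLM with 10% dialyzed FBS, or RPMI1640 with 5 mM glucose and 10% untreated or dialyzed FBS—was screened against an 11-point, 3-fold compound titration for 48 h at 37 °C, with CellTiter-Glo luminescence as endpoint.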

A short description of assay [6]: Cellular viability qHTS for adrenocortical cancer (ACC) cell line NCI-H295R (AID 1963990). Further: nearly all actives have a fitted effect of over 60% in size. Further: potency means the concentration at half of the fitted maximal effect. Conditions: CellTiter-Glo ATP luminescence, 48 h; series mostly up to 46.1 µM. In a few lines:
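Adrenocortical carcinoma cells, suspended at 300 000 cells/mL in serum-free DMEM plus ITS, rested overnight before pin transfer of compound. After two days' incubation, ATP-dependent luminescence was recorded and curve-fitted.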

Assay [7] can be described thus: Quantitative highthroughput screen to assess conditional lethalithy of P12 Ichikawa cells grown in Human Plasma-Like Medium with dialyzed fetal bovine serum (HPLM+ds) (AID 1963879). Further: potency means the concentration at half of the fitted maximal effect; nearly all actives have a fitted effect of over 35% in size. Conditions: ATP luminescence, 48 h; Potency: viability; series mostly up to 45.8 µM. The gist of the method:
as §1

The nature of assay [8]: Quantitative highthroughput screen to assess conditional lethalithy of SEM cells grown in Human Plasma-Like Medium with dialyzed fetal bovine serum (HPLM+ds) (AID 1963882). Further: potency means the concentration at half of the fitted maximal effect; nearly all actives have a fitted effect of over 35% in size. Conditions: SEM B-ALL cells in HPLM+ds, CellTiter-Glo viability, 48 h; series mostly up to 45.8 µM. In a few lines:
as §1
On the technique in general: ATP-based viability assays read luminescence as a measure of living cells.

The nature of assay [9]: Quantitative highthroughput screen to assess conditional lethalithy of SEM cells grown in RPMI1640 with unreated serum (RPMI+s) (AID 1963883). The conditions noted are these: SEM B-ALL cells, CellTiter-Glo viability, 48 h; series mostly up to 45.8 µM. The gist of the method: as §1
Assay [10] is described as follows: Quantitative highthroughput screen to assess conditional lethalithy of P12 Ichikawa cells grown in RPMI1640 with untreated serum (RPMI+s) (AID 1963881). Conditions: ATP luminescence, 48 h; Potency: viability; series mostly up to 45.8 µM. The gist of the method: as §1

Where “and” joins values, the source holds several entries; their conditions need not be identical. Identical values can stand only once. Records with an inconclusive call do not appear. Values without a mark were called inactive. Calls of active or inactive are those of the source. The call rests on the fitted dose curve; in most records, active means well fitted curve in the direction sought with a large enough effect; inconclusive means small, poorly fitted or top-dose-only effect, or another doubt; inactive means no such curve, though single readings can be large; an effect the other way counts as inactive or inconclusive. Where a SMILES comes first, the peptide text is derived from it. Bridges are numbered along the chain shown (N, C = ends). [ ]: non-standard residue; d: D form. The star is where a group is joined. X1 = CCC(C)C(N)C1=NC(C(=O)*)CS1; dOrn = NCCC[C@@H](N)C(=O)O

Chain of Cytochrome P450 3A7 (Homo sapiens) (P24462 whole entry, looked up): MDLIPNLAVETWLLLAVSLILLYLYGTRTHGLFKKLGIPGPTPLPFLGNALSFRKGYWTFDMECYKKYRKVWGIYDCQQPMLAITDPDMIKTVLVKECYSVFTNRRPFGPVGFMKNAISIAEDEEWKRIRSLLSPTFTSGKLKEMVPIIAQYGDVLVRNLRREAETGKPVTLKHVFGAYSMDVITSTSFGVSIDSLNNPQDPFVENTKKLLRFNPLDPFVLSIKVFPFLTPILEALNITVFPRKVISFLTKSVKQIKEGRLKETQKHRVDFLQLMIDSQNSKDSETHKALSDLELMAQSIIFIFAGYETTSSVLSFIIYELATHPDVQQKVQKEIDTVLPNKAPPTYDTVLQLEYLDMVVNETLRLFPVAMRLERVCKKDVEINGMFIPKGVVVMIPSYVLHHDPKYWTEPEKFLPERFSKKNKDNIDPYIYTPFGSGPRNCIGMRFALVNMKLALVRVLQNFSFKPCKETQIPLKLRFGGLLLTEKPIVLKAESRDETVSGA

Consider `O=C(NCC(O)CO)c1c(I)c(C(=O)NCC(O)CO)c(I)c(N(CCO)C(=O)CO)c1I` (configuration not stated), for which the Potency entry in [1], in [2] and in assay [3] was “inactive” each time. Further, the activity (max response) in assay [4] is -7.35%.
In the case of `Cc1cc2c(cc1S(N)(=O)=O)S(=O)(=O)CCC2`, the Potency result in assay [1], in [2] and in assay [3] was “inactive” throughout. For the same molecule, the activity (max response) in assay [4] was 12.2%.
On to `O=P(O)(O)OCC(O)CO` (configuration not stated), for which the Potency entry in [1], in assay [2] and in assay [3] was “inactive” in each case. In addition, in [4], the activity (max response) was 10.4%.
With `CCCCC(CC)COC(=O)c1ccccc1O` (configuration not stated), the Potency result in [1] was “inactive”. Besides, the values for the Potency in [2] and in assay [3] were 596 nM (active) and 5.96 µM (active), respectively. In addition, the activity (max response) in assay [4] is 7.38%.
For the molecule `C[C@H](Nc1ncnc2nc[nH]c12)c1cc2cccc(Cl)c2c(=O)n1-c1ccccc1`, the Potency entry in [1] was “inactive”. The Potency in assay [2] is 11800 nM (active); in [3], 5.8 µM (active) and 6.61 µM (active). Also, the activity (max response) in [4] is -1.12%.
As to `COC(=O)c1cccnc1`, the Potency entry in [1], in assay [2] and in assay [3] was “inactive” throughout. Moreover, in assay [4], the activity (max response) is 5.78%.
On to `O=C(CO)N1CCC(c2[nH]nc(-c3ccc(Cl)cc3)c2-c2ccncn2)CC1`, for which the Potency result in [1] and in [6] was “inactive” throughout. For the same molecule, the results for the Potency in assay [2], in [3] and in assay [5] were 2310 nM (active), 9.2 µM (active) and 13200 nM (active), respectively. For the same molecule, in assay [4], the activity (max response) was -7.74%.
In the case of `CCC(C)C(N)C1=NC(C(=O)N[C@@H](CC(C)C)C(=O)N[C@H](CCC(=O)O)C(=O)N[C@H](C(=O)N[C@H]2CCCCNC(=O)[C@H](CC(N)=O)NC(=O)[C@@H](CC(=O)O)NC(=O)[C@H](Cc3cnc[nH]3)NC(=O)[C@@H](Cc3ccccc3)NC(=O)[C@H]([C@@H](C)CC)NC(=O)[C@@H](CCCN)NC2=O)[C@@H](C)CC)CS1` (some centres not stated) (X1-L[dE]IK[dOrn]I[dF]H[dD]N; lactam 4-C), the Potency result in [1], in assay [2] and in [3] was “inactive” throughout. Besides, the activity (max response) in [4] was -8.42%.
`NCCC(O)(P(=O)(O)O)P(=O)(O)O`: the Potency result in assay [1], in assay [2] and in assay [3] was “inactive” throughout. In assay [4], the activity (max response) was 6.05%.
Consider `COC(=O)Nc1nc2ccc(C(=O)c3cccs3)cc2[nH]1`, for which the Potency result in assay [1] is “inactive”. Moreover, the Potency in assay [2] was 106 nM (active); in assay [3] it was 42.2 nM (active) and 118 nM (active); in [7] it was 18.7 nM (active); in assay [4], 8.2 nM (active) and 126 nM (active); in [6], 9.2 nM (active) and 158 nM (active).
As for `C/C(=N\O)[C@@H](C)NCC(C)(C)CN[C@H](C)/C(C)=N/O`, the Potency entry in assay [1], in assay [2] and in [3] was “inactive” each time. The activity (max response) in [4] was 8.19%.
Turning to `Cc1nc2n(c(=O)c1CCN1CCC(c3noc4cc(F)ccc34)CC1)CCC[C@H]2O`, the Potency result in assay [1], in [2] and in assay [3] was “inactive” in each case. Besides, in assay [4], the activity (max response) was 4.14%.
With `CCn1ccc(NS(=O)(=O)c2ccc(N)cc2)nc1=O`, the Potency entry in assay [1], in assay [2] and in [3] was “inactive” throughout. For the same molecule, the activity (max response) in assay [4] is 11.1%.
Take `Cc1cc(C2CCCCC2)n(O)c(=O)c1`: the Potency result in assay [1] was “inactive”. The Potency is 2.31 µM (active) and 4.68 µM (active) in assay [2]; 2.59 µM (active) and 3.35 µM (active) and 3.72 µM (active) in assay [3]; 13200 nM (active) in assay [8]; 11800 nM (active) in assay [9]; 13200 nM (active) in assay [5]; 1.3 µM (active) and 25.1 µM (active) in assay [4]. For the same molecule, the Potency in assay [6] was 2 µM (active).
Regarding `COCCc1ccccn1`, the Potency result in [1] and in assay [3] was “inactive” throughout. The Potency in [2] is 75 nM (active). The activity (max response) in assay [4] is -6%.
As to `CCCOc1ccc2nc(NC(=O)OC)[nH]c2c1`, in assay [1], the Potency entry was “inactive”. For the same molecule, the Potency in assay [2] is 263 nM (active); in assay [3], 184 nM (active) and 332 nM (active); in assay [7], 41.8 nM (active); in assay [10], 41.8 nM (active); in assay [9], 14.8 nM (active); in assay [5], 20.9 nM (active). In addition, the Potency in [4] was 251 nM (active); in [6] it was 0.355 µM (active).
Turning to `COC(=O)c1ccccc1C(=O)c1ccc(OCCN2CCCCC2)cc1`, the Potency result in [1], in assay [2], in assay [3] and in assay [6] was “inactive” in each case. Besides, the activity (max response) in assay [4] is -0.425%.
As for `Nc1nc(-c2ccccc2)c(Br)c(=O)[nH]1`, the Potency entry in assay [1], in assay [2], in [3] and in assay [6] was “inactive” throughout. Further, the activity (max response) in assay [4] is 0.407%.
On to `NC[C@H]1O[C@H](O[C@H]2[C@H](O)[C@@H](O[C@H]3O[C@H](CO)[C@@H](O)[C@H](N)[C@H]3O)[C@H](N)C[C@@H]2N)[C@H](N)[C@@H](O)[C@@H]1O`, for which the Potency entry in [1], in assay [2], in [3] and in assay [6] was “inactive” in each case. The activity (max response) in [4] is -3.44%.
As for `CN1CC(=O)NC1=N`, the Potency entry in assay [1], in [2], in [3] and in assay [6] was “inactive” in each case. Also, the activity (max response) in [4] is 5.44%.
Consider `CC[C@H]1OC(=O)[C@H](C)[C@@H](O[C@H]2C[C@@](C)(OC)[C@@H](O)[C@H](C)O2)[C@H](C)[C@@H](O[C@@H]2O[C@H](C)C[C@H](N(C)C)[C@H]2O)[C@](C)(O)C[C@@H](C)CN(C)[C@H](C)[C@@H](O)[C@]1(C)O`, for which the Potency result in assay [1], in [2], in assay [3] and in assay [6] was “inactive” in each case. Also, the activity (max response) in assay [4] is -23.1%.
For the molecule `CN=C(NC#N)Nc1ccc(C2=NNC(=O)CC2C)cc1` (configuration not stated), the Potency result in assay [1], in assay [2], in [3] and in assay [6] was “inactive” in each case. Also, the activity (max response) in assay [4] was -6.43%.
With `CC(C(=O)O)c1cccc(Oc2ccccc2)c1` (configuration not stated), the Potency result in assay [1], in assay [2], in [3] and in [6] was “inactive” each time. Further, the activity (max response) in assay [4] is 9.95%.
On to `C/C(=N\O)c1ccc(OCC(=O)N2CCCCC2)cc1`, for which the Potency entry in assay [1], in assay [2], in assay [3] and in assay [6] was “inactive” throughout. In addition, the activity (max response) in assay [4] is -4.8%.
Take `CNc1c2c(nn1C)CCCC2`: the Potency entry in assay [1], in [2], in assay [3] and in assay [6] was “inactive” throughout. Further, the activity (max response) in [4] is -0.416%.
